PAX8 inh HTS: PAX8 transcriptional activity inhibition. inhibition, % at 12.6 µM. AID 652154. 1.2% of 360,000 active. RMG-I TPO-luciferase reporter, SteadyGlo, 24 h;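 active means mean replicate inhibition at least 60% with every replicate also reaching 60%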;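 further: luciferase light reporting Pax8 driven TPO promoter activity; plate controls were median of neutral control wells for no effect and mitoxantrone controls for full effect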
EBV LMP1 NFkB: inhibitors of Epstein-Barr LMP1-induced NF-kappaB reporter; inhibition, % at 12.5 µM; AID 504558; LMP1-induced NF-kappaB luciferase reporter cells, luminescence; 0.69% of 350,000 active; in the data active means inhibition above about 41%;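 further: 0% = neutral control wells and 100% = reference inhibitor control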
TROY NFkB inh: blocks TROY-dependent signaling in reporter cells | Q293 LMP1-TROYcd NF-kB luciferase reporter, 4 h | inhibition, % at 10 µM | 0.98% of 360,000 active | AID 1347056;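 active means compounds whose plate-normalised and pattern-corrected inhibition of the luciferase reporter signal at the single screening dose is 50% or more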
LGR2 antag: blocks bursicon-induced cAMP signaling via Drosophila LGR2; HEK293 LGR2, CRE-luciferase, bursicon-stimulated, 4 h; 0.35% of 380,000 active; inhibition, % at 9.99 µM;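 active means drop in luminescence signal, shown as inhibition above about 50% in the replicate tests, limit read from the data, passing the limit was not always enough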;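 further: agonist challenge used bursicon conditioned medium at about half maximal strength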
EWS-Fli block: EWS/Fli transcriptional activity inhibition. A673 NR0B1-luciferase reporter, viability-normalised. inhibition, % at 12.6 µM. 0.67% of 350,000 active;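 active means mean inhibition of at least 50% after viability correction, with every replicate also passing that limit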;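 further: firefly luciferase signal divided by Alamar Blue viability fluorescence both relative to DMSO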
TWEAK-Fn14 inh: blocks TWEAK-Fn14 interaction in a reporter cell assay. TWEAK-stimulated Fn14 reporter cells, luciferase luminescence, 8 h. 2% of 360,000 active. inhibition, % at 10 µM; in the data active means inhibition above about 50%
An asterisk follows results filed as active; . = not tested or not shown. Most compounds without a hit are left out; they make up all but 3.2% or so of the library.

SMILES	PAX8 inh HTS	EBV LMP1 NFkB	TROY NFkB inh	LGR2 antag	EWS-Fli block	TWEAK-Fn14 inh
Cn1c(/C=N/Nc2nc3ccccc3[nH]2)nc2ccccc21	9	-16	-43	-3	12	-1
CCNC(=O)C[C@H]1CC[C@@H](NS(=O)(=O)c2ccc(C)cc2)[C@H](CO)O1	-21	.	.	-3	-5	.
CC(C)(C)c1ccc(C(=O)NCCc2ccccc2)cc1	-79	-31	43	-22	33	59*
COc1cccc(C2=NO[C@@H]3C(=O)N(Cc4ccccc4)C(=O)[C@H]23)c1OC	.	-16	-16	.	.	10
C[C@H](CO)N1C[C@H](C)[C@H](CN(C)C(=O)Nc2ccc(F)cc2)Oc2ccc(NC(=O)CCC(F)(F)F)cc2C1=O	-12	.	.	-4	6	.
COc1ccc(O)c(/C=N/NC(=O)c2ccc(N3CCCC3=O)cc2)c1	106*	22	5	2	-1	3
C[C@@H]1CN([C@@H](C)CO)C(=O)Cc2cc(NC(=O)Nc3ccc(F)cc3)ccc2O[C@H]1CN(C)C(=O)NC1CCCCC1	13	.	.	0	-11	.
CC(=O)Nc1cccc(-c2ccnc3c2CC(C)(C(=O)Nc2cccc(OC(F)(F)F)c2)O3)c1 (stereo not given)	.	.	42	16	52*	16
Cc1ccc2nc(-c3cc(-c4ccccc4)no3)cn2c1	40	37	41	.	69*	79*
CCCNC(=O)N1CC2(CCN(Cc3cccc(F)c3)CC2)c2c([nH]c3cc(OC)ccc23)[C@@H]1CO	.	.	.	21	34	.
CNC[C@H]1Oc2c(NS(=O)(=O)c3ccc(C)cc3)cccc2C(=O)N([C@H](C)CO)C[C@@H]1C	-11	.	.	5	0	.
COc1ccccc1-c1ccc2c(c1)[C@H]1[C@H](CCN1S(=O)(=O)c1ccccc1OC)[C@@H](CO)N2	65*	.	.	4	4	.
Cc1ccccc1-n1ncc2c([N+](=O)[O-])cc([N+](=O)[O-])cc21	.	-2	51*	3	.	2
COc1ccc(Nc2ncnc3c2c(C)c(C)n3CCCN(C)C)cc1	-70	-4	55*	21	-46	59*
COc1ccc(OCC(=O)NC2CC(C)(C)NC(C)(C)C2)cc1	.	6	63*	.	.	65*
O=C(C[C@H]1C[C@@H]2c3cc(NC(=O)c4ccc5c(c4)OCO5)ccc3O[C@@H]2[C@@H](CO)O1)NCC1CC1	17	.	.	13	1	.
O=C(O)C1C2C=CC(C2)C1C(=O)Nc1ccc2c(c1)OCCO2 (stereo not given)	.	9	52*	.	.	65*
CCCNC(=O)N1CC2(CN(CC3CCOCC3)C2)c2c(n(C)c3cc(OC)ccc23)[C@H]1CO	.	.	.	-15	-21	.
Cc1ccc(CCNC(=O)c2cccc(N3CCCC3=O)c2)cc1	.	-18	-29	.	.	-22
O=C(O)c1ccc(CN2C(=O)c3cccc4c([N+](=O)[O-])ccc(c34)C2=O)cc1	.	5	71*	-2	.	53*
COc1ccc(CN(C)C[C@@H]2Oc3ccc(NS(C)(=O)=O)cc3CC(=O)N([C@H](C)CO)C[C@H]2C)cc1	-11	.	.	-14	0	.
CO[C@H]1CN(C)C(=O)c2ccc(NS(C)(=O)=O)cc2OC[C@H](C)N(Cc2ccccn2)C[C@@H]1C	.	.	.	-9	5	.
Clc1ccc(-n2ncc3c(NCc4cccnc4)ncnc32)cc1Cl	-226	-29	51*	-67	.	19
CC(C)(C)C(=O)Nc1ccc(NC(=O)c2ccco2)nc1	109*	81*	85*	98*	88*	104*
C[C@@H]1CCCCO[C@@H](CN(C)C(=O)NC2CCCCC2)[C@@H](C)CN([C@@H](C)CO)C(=O)c2cc(NC(=O)Nc3ccc(C(F)(F)F)cc3)ccc2O1	74*	.	.	13	4	.
SMILES	PAX8 inh HTS	EBV LMP1 NFkB	TROY NFkB inh	LGR2 antag	EWS-Fli block	TWEAK-Fn14 inh
C=CCN1C(c2ccccc2)=CS/C1=C(\C#N)c1nnc2n1CCCCC2	.	-14	-3	.	.	-21
C[C@@H]1CCCCO[C@H](CN(C)C(=O)c2ccccc2)[C@@H](C)CN([C@H](C)CO)C(=O)c2cc(NC(=O)Nc3ccc(C(F)(F)F)cc3)ccc2O1	7	.	.	-11	-10	.
C[C@H]1CN([C@@H](C)CO)C(=O)c2cc(NS(C)(=O)=O)ccc2O[C@@H]1CN(C)Cc1ccc(-c2ccccc2)cc1	-7	.	.	4	8	.
C[C@H](CO)N1C[C@H](C)[C@@H](CN(C)C(=O)NC2CCCC2)Oc2cc(-c3cncnc3)ccc2S1(=O)=O	4	.	.	-14	-16	.
CN1CCN(S(=O)(=O)c2ccc(NC(=O)Nc3cccc(Cl)c3)cc2)CC1	.	-11	-28	.	.	3
COc1cc(CN2CCc3ccccc3C2)ccc1O	41	-8	19	39	36	91*
C[C@H]1CN([C@@H](C)CO)C(=O)c2cc(C#CC3CCCC3)cnc2O[C@@H]1CN(C)C(=O)C1CC1	.	.	.	-20	1	.
